These results are taken from PubChem BioAssay AID652016 (National Center for Advancing Translational Sciences (NCATS), 2013).

The structures appear in SMILES notation. Inconclusive results are not listed. A number with no mark means an inactive call. The source made the active and inactive calls. Calls follow the shape of the dose curve; as a rule, active = well fitted inhibition curve with a large enough effect; inconclusive = small, poorly fitted or top-dose-only effect; inactive = flat fitted curve, though single readings scatter.
% is scaled to controls: 0 for no effect and ±100 for the full control effect; potency is read from the fitted curve at half-maximal effect.

In the test the target is Luciferin 4-monooxygenase (Photinus pyralis) (UniProt P08659). Nature of the test: qHTS Assay for Inhibitors of Firefly Luciferase from the GSK Published Protein Kinase Inhibitor Set. As to conditions: purified firefly luciferase, luminescence inhibition; series mostly up to 57.5 µM; activity change, negative = inhibition: at the top concentration. The method in brief: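 Enzyme-level luminescence assay: compounds titrated (about 60uM down to 300pM) into substrate buffer (10uM ATP, 10uM D-luciferin, pH 7.5 Tris acetate with Mg, Tween-20, BSA), then 10nM firefly luciferase added; read after ~5 min.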
Chain of Luciferin 4-monooxygenase (Photinus pyralis) (P08659 whole entry, looked up): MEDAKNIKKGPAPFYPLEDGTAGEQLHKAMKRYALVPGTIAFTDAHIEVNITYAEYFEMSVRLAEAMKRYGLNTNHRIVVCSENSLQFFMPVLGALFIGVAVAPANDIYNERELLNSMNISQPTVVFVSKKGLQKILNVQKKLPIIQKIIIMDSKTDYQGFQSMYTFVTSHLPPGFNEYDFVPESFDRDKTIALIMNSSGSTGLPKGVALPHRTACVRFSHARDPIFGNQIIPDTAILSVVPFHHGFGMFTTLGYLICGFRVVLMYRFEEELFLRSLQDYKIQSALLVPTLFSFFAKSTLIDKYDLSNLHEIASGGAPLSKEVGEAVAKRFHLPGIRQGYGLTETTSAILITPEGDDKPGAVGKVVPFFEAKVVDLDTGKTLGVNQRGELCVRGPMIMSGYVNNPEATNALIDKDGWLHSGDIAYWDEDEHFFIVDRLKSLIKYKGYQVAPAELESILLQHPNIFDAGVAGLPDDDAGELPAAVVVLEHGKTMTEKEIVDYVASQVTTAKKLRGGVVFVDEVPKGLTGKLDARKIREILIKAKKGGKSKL
For the compound `CCS(=O)(=O)c1ccc(OC)c(Nc2ncc(-c3cccc(C(C)=O)c3)o2)c1`, the “activity change, negative = inhibition” value was -1.52%.
As to `COc1ccc(-c2ccncc2)cc1C(N)=O`, the “activity change, negative = inhibition” value was 6.06%.
The same measure, in the same setting: next, `NC(=O)c1sc(-n2cnc3ccccc32)cc1OCc1ccccc1Br`: -3.22%; `CCN(CC)S(=O)(=O)c1ccc(OC)c(Nc2ncc(-c3ccccc3)o2)c1`: 0.125%.
Turning to `Cc1c2ccc(N(C)c3ccnc(Nc4cccc(S(N)(=O)=O)c4)n3)cc2nn1C`, the Potency is 13 µM (active).
Take `CS(=O)(=O)c1ccc(Oc2nccc(-c3c(-c4ccc(F)cc4)ncn3C3CCNCC3)n2)cc1`: the “activity change, negative = inhibition” value is 7.12%.
The same measure, in the same setting: as for `CCS(=O)(=O)c1ccc(OC)c(Nc2ncc(-c3ccccc3Cl)o2)c1`, the figure is -5.19%; as for `O=C(OC1CNC(C#Cc2cc3ncnc(Nc4ccc5c(ccn5Cc5cc(F)ccc5F)c4)c3s2)C1)N1CCOCC1` (centres undefined), -6.86%.
As for `CC(C)COC(=O)c1ccc2[nH]c(O)c(C=Nc3ccc(S(N)(=O)=O)cc3)c2c1`, the “activity change, negative = inhibition” value is 4.05%.
Still for that read-out and setting: as for `NS(=O)(=O)c1ccc(-c2cc3ccncc3cc2OCc2ccccc2)cc1`, the figure is 2.83%; as for `O=C1NC(=O)C(c2cccc(Cl)c2)=C1Nc1ccc(O)c(Cl)c1`, -4.63%.
Same read-out and setting: next, `Nc1nc(-c2cccc(Cl)c2)c(-c2ccc3ncccc3n2)s1`: 2.24%.
Turning to `CCn1c(-c2nonc2N)nc2cnc(Oc3cccc(NC(=O)c4ccc(N(C)C)cc4)c3)cc21`, the Potency is 1.03 µM (active).
Turning to `COc1cc(N2CCN(C(C)C)CC2)ccc1Nc1nc(Nc2cccc(F)c2C(=O)O)c2cc[nH]c2n1`, the “activity change, negative = inhibition” value is 0.459%.
On the same count and under the same terms, next, `COC(=O)Nc1nc2ccc(Sc3ccc(NC(=O)Nc4cc(C(F)(F)F)ccc4F)cc3)cc2[nH]1`: 15%.
As to `CCn1c(-c2nonc2N)nc2c(C#CC(C)(C)O)nc(CN3CCCC3)cc21`, the “activity change, negative = inhibition” value was 9.71%.
Still for that read-out and setting: next, `NC(=O)Cc1ccccc1Oc1nccc(-c2c(-c3ccc(F)cc3)ncn2C2CCNCC2)n1`: 0.77%; `O=C(OC1CNC(C#Cc2cc3ncnc(Nc4ccc(Cc5ccccc5)cc4)c3s2)C1)N1CCOCC1` (centres undefined): 3.82%.
Regarding `OCCCNc1nccc(-c2c(-c3ccc(F)cc3)nn3cc(C(F)(F)F)ccc23)n1`, the Potency was 32.6 µM (active).
As to `N#Cc1cccc(Nc2nccc(-c3cnn4ncccc34)n2)c1`, the “activity change, negative = inhibition” value is 6.81%.
Same read-out and setting: next, `CS(=O)(=O)CCNCc1cc(-c2cc3c(Nc4ccc(OCc5cccc(F)c5)c(Cl)c4)ncnc3s2)cs1`: -10.2%.
Same read-out and setting: as for `CS(=O)(=O)CCN(CC#N)Cc1ccc(-c2ccc3ncnc(Nc4ccc(OCc5cccc(F)c5)c(Cl)c4)c3c2)o1`, the figure is 8.94%; as for `Oc1cccc(-c2nc(-c3ccccc3)[nH]c2-c2ccncc2)c1`, -4.49%.
For the compound `COC(=O)Nc1nc2ccc(Oc3ccc(NC(=O)Nc4cccc(Br)c4)cc3)cc2[nH]1`, the “activity change, negative = inhibition” value is -19.6%.
On the same count and under the same terms, next, `COC(=O)Nc1nc2ccc(S(=O)(=O)c3ccc(NC(=O)Nc4cc(C(F)(F)F)ccc4F)cc3)cc2[nH]1`: 5.29%; `COc1ccc(CNC(=O)c2ccc(-c3cc(-c4nnc(C)o4)ccc3C)cc2)cc1`: 8.91%.
As for `COc1cc2ncnc(Nc3ccc4c(cnn4Cc4ccccc4)c3)c2cc1OC`, the “activity change, negative = inhibition” value is -4.23%.
Still for that read-out and setting: next, `Nc1nc(-c2ccc(F)cc2)c(-c2ccc3ncccc3n2)s1`: 10.4%.
For the compound `N#Cc1c(NC(=O)c2ccc(F)cc2)sc2c1CCCC2`, the Potency is 0.919 µM (active).
Take `COc1ccc(COc2ccc(Cc3cnc(N)nc3N)cc2OC)cc1`: the “activity change, negative = inhibition” value is 0.275%.
Same read-out and setting: next, `COc1ccc2c(-c3ccnc(Nc4cccc(OC(F)(F)F)c4)n3)cnn2n1`: 6.14%; `COc1cc2ncn(-c3cc(OCc4ccccc4S(C)(=O)=O)c(C#N)s3)c2cc1OC`: 5.28%; `COc1cccc(-n2ncc3c(NN=Cc4ccc(C)cc4)ncnc32)c1`: -8.95%.
Consider `c1ccc(-c2[nH]ncc2-c2ccnc(-c3ccc(OCCn4ccnc4)cc3)c2)nc1`, for which the “activity change, negative = inhibition” value is 0.937%.
